{"source": "the supplement of paper PMC4954754", "note": "± gives the uncertainty stated by the source.", "data": [{"test_system": "HEK293T-Rex ERSE-FLuc", "test": "ERSE-FLuc reporter activation, triplicate confirmation, relative to 500 nM thapsigargin (% of thapsigargin); higher = stronger ATF6/ERSE reporter activation", "conditions": "6.8 µM; 18 h; screen: confirmation", "experimental": "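HEK293T-Rex cells stably expressing the ERSE-firefly luciferase (BiP promoter, ATF6-preferring) or XBP1-splicing Renilla luciferase (IRE1/XBP1s) reporter, 1536-well plates, compound at 6.8 µM for 18 hr at 37 °C; luminescence read […] and expressed as % activation = 100*(compound - median DMSO)/(median 500 nM thapsigargin - median DMSO). Primary screen was single-pass; confirmation screen in triplicate (mean ± SD).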", "values": [{"smiles": "Cc1cccc2c1[nH]c1nc(N/N=C\\c3c[nH]c4ccccc34)nnc12", "ERSE-FLuc reporter activation": "60.4 ± 14"}, {"smiles": "COc1cccc(-c2cc(C(=O)Nc3cc(C)ccc3O)on2)c1", "ERSE-FLuc reporter activation": "34.2 ± 8.4"}, {"smiles": "COc1ccc(N(C(=O)c2ccccc2)S(=O)(=O)c2cc(OC)ccc2OC)cc1", "ERSE-FLuc reporter activation": "103 ± 9.2"}, {"smiles": "Cc1ccc(O)c(-c2cc(-c3ccc(F)cc3)n[nH]2)c1", "ERSE-FLuc reporter activation": "25.5 ± 7.2"}, {"smiles": "O=c1[nH]c(/C=C2\\C=Nc3ccccc32)c(O)n1-c1cccc(Cl)c1", "ERSE-FLuc reporter activation": "58.7 ± 9.3"}, {"smiles": "Nc1ccccc1NC(=O)c1ccc(C(F)(F)F)cc1", "ERSE-FLuc reporter activation": "27.2 ± 5.7"}, {"smiles": "COc1ccc2oc(=Nc3cc(F)ccc3F)c(C(N)=O)cc2c1", "ERSE-FLuc reporter activation": "25.3 ± 4.6"}, {"smiles": "Cc1cc(C)nc(/N=C(\\N)Nc2ccc(OCc3ccccc3)cc2)n1", "ERSE-FLuc reporter activation": "53.1 ± 14"}, {"smiles": "Nc1ccccc1NC(=O)c1ccc(Cl)cc1", "ERSE-FLuc reporter activation": "33.6 ± 4.6"}, {"smiles": "O=C(N/N=C/c1ccc(O)c(O)c1)c1cccc(Cl)c1", "ERSE-FLuc reporter activation": "32.8 ± 3.2"}, {"smiles": "COc1ccc(-c2csc(-c3ccc(O)cc3)n2)cc1", "ERSE-FLuc reporter activation": "29.4 ± 5"}, {"smiles": "CC(=O)Nc1ccc2nc(-c3ccc(OC(C)=O)cc3)sc2c1", "ERSE-FLuc reporter activation": "25.9 ± 3.6"}, {"smiles": "Cc1ccc(O)c(NC(=O)c2cc(C3CC3)on2)c1", "ERSE-FLuc reporter activation": "59.4 ± 7.7"}, {"smiles": "N#C/C(=C(/O)c1cc(-c2ccccc2)nc2ccccc12)c1nc2ccccc2[nH]1", "ERSE-FLuc reporter activation": "31.1 ± 13"}, {"smiles": "C(=N/Nc1nnc2c(n1)[nH]c1ccccc12)/c1c[nH]c2ccccc12", "ERSE-FLuc reporter activation": "29.6 ± 8"}, {"smiles": "CCN(CC)c1ccc2cc(-c3nc4ccccc4n3C)c(=O)oc2c1", "ERSE-FLuc reporter activation": "34.2 ± 4.2"}, {"smiles": "O=c1cc(-c2ccc(O)c(O)c2)oc2ccccc12", "ERSE-FLuc reporter activation": "42.2 ± 12"}, {"smiles": "Cc1ccc(/C=C(\\C#N)C(=O)Nc2cccc(Cl)c2)o1", "ERSE-FLuc reporter activation": "26.2 ± 10"}, {"smiles": "O=c1[nH]c(COc2ccccc2)nc2sc3c(c12)CCCC3", "ERSE-FLuc reporter activation": "39 ± 5.3"}, {"smiles": "Cc1ccc(O)c(N/C=C/C(=O)c2ccc(F)cc2)c1", "ERSE-FLuc reporter activation": "140 ± 17"}, {"smiles": "O=C(NCCCn1ccnc1)c1cc(-c2cccs2)on1", "ERSE-FLuc reporter activation": "42.5 ± 6.9"}, {"smiles": "N#Cc1c(NC(=O)c2ccc3ncsc3c2)sc2c1CCC2", "ERSE-FLuc reporter activation": "32.1 ± 2.5"}, {"smiles": "N#C/C(=C\\c1ccc(O)c(O)c1)C(=O)Nc1ccccc1", "ERSE-FLuc reporter activation": "29.5 ± 5.4"}, {"smiles": "Cc1ccccc1NC(=O)c1sc2nc(N)c(C#N)c(-c3ccc(C(C)C)cc3)c2c1N", "ERSE-FLuc reporter activation": "36.7 ± 3.3"}, {"smiles": "Cc1ccc(O)c(NC(=O)CN(C)S(=O)(=O)c2ccc(Cl)cc2)c1", "ERSE-FLuc reporter activation": "29.8 ± 0.59"}, {"smiles": "COc1cccc(Nc2nc(-c3ccc(OC)c(F)c3)cs2)c1", "ERSE-FLuc reporter activation": "25.2 ± 4.3"}, {"smiles": "COC(=O)c1ccc2c(COC(C)=O)c(OC(C)=O)ccc2c1COC(C)=O", "ERSE-FLuc reporter activation": "113 ± 10"}, {"smiles": "Cc1ccc(O)c(-c2cc(C(F)(F)C(F)F)no2)c1", "ERSE-FLuc reporter activation": "37.1 ± 3.1"}, {"smiles": "Cc1ccc(/C=N/NC(=O)c2cccc(F)c2)cc1", "ERSE-FLuc reporter activation": "27.1 ± 7.8"}, {"smiles": "CC(=O)Oc1cc(N2CCOCC2)c(OC(C)=O)c2c1C(=O)c1ccccc1C2=O", "ERSE-FLuc reporter activation": "45 ± 8"}, {"smiles": "Cc1ccc(O)c(NC(=O)CSc2ccccc2)c1", "ERSE-FLuc reporter activation": "51.1 ± 12"}, {"smiles": "Cc1ccc(O)c(NC(=O)c2cc(-c3cccs3)on2)c1", "ERSE-FLuc reporter activation": "106 ± 4"}, {"smiles": "Cc1cc(C)c2nc3sc(C(=O)N4CCCCC4)c(N)c3cc2c1", "ERSE-FLuc reporter activation": "32.5 ± 8"}, {"smiles": "O=C(CCCCCCC(=O)Nc1ccccc1)NO", "ERSE-FLuc reporter activation": "59.2 ± 17"}, {"smiles": "Cc1ccc(O)c(N=CC2=C(O)c3ccccc3C2=O)c1", "ERSE-FLuc reporter activation": "78.8 ± 6.2"}, {"smiles": "CN(C)c1ccc(/C=N/NC(=O)c2cccc(Br)c2)cc1", "ERSE-FLuc reporter activation": "26.5 ± 2.7"}, {"smiles": "Nc1ccc2nc(/C=C/c3ccccc3)[nH]c2c1", "ERSE-FLuc reporter activation": "36.7 ± 5.2"}, {"smiles": "Cc1ccc2nc(/C(C#N)=C\\c3cc(Cl)cc4c3OCOC4)[nH]c2c1", "ERSE-FLuc reporter activation": "51.3 ± 9.8"}, {"smiles": "CN(C)c1ccc(C(=NO)c2ccc(N(C)C)cc2)cc1", "ERSE-FLuc reporter activation": "28 ± 6.5"}, {"smiles": "CCCCNc1ncnc2c1cnn2-c1ccc(Cl)cc1", "ERSE-FLuc reporter activation": "30.3 ± 4.6"}]}]}
